In PubChem BioAssay (NCATS):
The source made the active and inactive calls. Calls follow the shape of the dose curve; as a rule, active = well fitted activation curve with a large enough effect; inconclusive = small, poorly fitted or top-dose-only effect; inactive = flat fitted curve, though single readings scatter.

Experiment: Cellular Toxicity (caspase-3) N2a (AID 665);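 also: compound exposure lasted 16 h at 37 °C before readout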
Conditions: N2a cells, luminescence, normalized: DMSO 0%, 10 µM staurosporine 100%; series mostly up to 92.2 µM
From the text: NIH Chemical Genomics Center [NCGC]
NIH Molecular Libraries Screening Centers Network [MLSCN]
National Institutes of Environmental Health Sciences [NIEHS]
National Toxicology Program [NTP]
We have developed a 1536-well cell-based assay for quantitative high throughput screening (qHTS) against a number of cell lines to determine in vitro caspase 3/7 activity of small molecules. This particular assay uses the N2a cell line which is derived from mouse neuroblastoma.
NCGC Assay Protocol Summary:
The Caspase-Glo 3/7 assay (Promega) is a homogeneous method to measure caspase-3 and caspase-7 activities in cultured cells. The quantitation of caspase 3/7 activity is based on the cleavage of a peptide-aminoluciferin substrate. After caspase cleaves the substrate the free aminoluciferin is liberated and serves as the substrate of luciferase, which generates the light. The luminescent signal is proportional to the amount of caspase 3/7 activity present.
Using the Caspase-Glo 3/7 assay, the amount of caspase 3/7 activity was measured in the N2a cells with complete culture medium following compound treatment for 16 hours. The assay was performed in opaque white 1536-well plates. In the screen, staurosporine and doxorubicin were used as positive controls. Library compounds were measured for their ability to cause the activation of caspase 3/7 in the cell line, as reflected by an increase in luminescence signal, in a concentration-dependent manner. Data were normalized to the controls for basal activity (DMSO only) and 100% stimulation (10 uM staurosporine). AC50 values were determined from concentration-response data modeled with the standard Hill equation.
qHTS protocol for caspase 3/7 assay in mouse N2a cell line
[Step] [Parameter] [Value] [Description]
1. Reagent; 5 uL; 1500 mouse N2a cells/well
2. Time; 5 hr; 37 °C incubation
4. Controls; 23 nL; doxorubicin 7 pM to 100 uM & staurosporine 1.4 pM to 20 uM
5. Time; 16 hr; 37 °C incubation
6. Reagent; 5 uL; Caspase-Glo 3/7 reagent
7. Time; 1 hr; Room Temperature
8. Detection; Luminescence; Viewlux plate reader
Keywords: caspase 3/7, apoptosis, mouse N2a cell line, luminescence, NTPHTS, NTPHTS_NCGC, NIEHS, EPA, DSSTox, MLSMR, MLSCN, NIH Roadmap, qHTS, NCGC

Structure (SMILES) | outcome
Brc1ccccc1-c1ccccc1 | inactive
Oc1ccccc1 | inactive
Cc1ccc(O)cc1 | inactive
CC(=O)OC/C=C(C)/C=C/C=C(C)/C=C/C1=C(C)CCCC1(C)C | inactive
CC(C)(C)c1ccc(O)c(O)c1 | inactive
Nc1cccc2c(N)cccc12 | inactive
Nc1ccc(O)cc1 | inactive
c1ccc2occc2c1 | inactive
Cc1cc(C(C)(C)C)c(O)c(C(C)(C)C)c1 | inactive
O=C(Oc1ccccc1)c1ccccc1O | inactive
O=C(c1ccccc1)c1ccccc1 | inactive
C1=CC2C3C=CC(C3)C2C1 (centres undefined) | inactive
CCCCC(CC)COC(=O)c1ccccc1C(=O)O (centres undefined) | inactive
CC(C)C(C)(C)C(C)(C)C(C)(C)S | inactive
COc1cc(C=O)ccc1O | inactive
OCc1c[nH]c2ccccc12 | inactive
CC(C)(c1ccc(O)cc1)c1ccc(O)cc1 | inactive
O=C(NO)c1ccccc1 | inactive
CCCC(=O)c1cc(O)c(O)cc1O | inactive
